# Test results taken from PubChem BioAssay (NCI).
# The panel holds about 83,000 compounds, 20% with a hit somewhere; the sample as a whole holds those more often.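 For each line, cells grew in 96-well plates with the test compound present at a single concentration for 48 hours.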 Active and inactive are the calls of the source. Rule for the calls: active = growth percent below 10; inactive = the rest.
# System: PC-3 prostate
# Assay: NCI-60 one-dose screen, 48 h (100 = growth as untreated, 0 = no growth, -100 = all killed)
# Settings: 10 µM unless noted
row,Structure (SMILES),growth
1,CN1CCN(c2ccc(-c3ccc4ncc(C#N)c(Nc5ccc(F)c(Cl)c5)c4c3)cc2)CC1,45.8% (inactive)
2,CNc1ccc(Nc2cccc(C)c2)c2c1C(=O)c1ccccc1C2=O,95% (inactive)
3,O=C(Nc1ccc(Cl)cc1F)c1ccccc1O,59.6% (inactive)
4,O=C1CCC(C(=O)NCCNCCNC(=O)C2CCC(=O)N2)N1 (stereo unspecified),78.5% (inactive)
5,CC/C=C\C[C@@H](O)C/C=C1/C(=O)C=C[C@H]1C/C=C\CCCC(=O)OC,-21.1% (active)
6,Cc1ccc(C(=O)NN2C(=O)CSC2c2cccc([N+](=O)[O-])c2)cn1 (stereo unspecified),86.6% (inactive)
7,CNCCCNc1nc2ccccc2c2c(=O)c3cc(OC)ccc3sc12,68.8% (inactive)
8,COc1ccc(-c2[nH]c3ccc(OC)cc3c2/C=C(\C#N)S(=O)(=O)c2ccccc2)cc1,24.8% (inactive)
9,N[C@@H](Cc1ccccc1)[C@@H](O)C(=O)NCc1ccc(F)cc1,106% (inactive)
10,COc1cc(CCC[P+](c2ccccc2)(c2ccccc2)c2ccccc2)c(OC)c(OC)c1OC,75.6% (inactive)
11,O=C(Nc1ccc(OS(=O)(=O)c2ccc(F)cc2)cc1)c1ccc(Cl)cc1,91.8% (inactive)
12,CC(=O)OC[C@H]1OC(Sc2sc(C(=O)c3ccc(Br)cc3)c(N)c2-c2nc3ccccc3s2)[C@H](OC(C)=O)[C@@H](OC(C)=O)[C@H]1OC(C)=O (stereo partly specified),70.8% (inactive)
13,CCOc1c(B(O)O)cccc1-c1nc2ccc3[nH]ncc3c2c2c1CCCC2,68.3% (inactive)
14,Cc1ccc(-c2nc3c(c(-c4ccccc4)nn3-c3ccccc3)c(-c3ccc(O)cc3)c2C#N)cc1,34.3% (inactive)
15,C/C(=C\C(=O)c1ccc(Cl)cc1)c1ccc(Cl)cc1,87.8% (inactive)
16,CCC12CCC[N+]3([O-])CCC4(C(=Nc5ccccc54)C(O)(C(=O)OC)C1)C23 (stereo unspecified),87.8% (inactive)
17,CCN1C(=O)N(CC)C2Nn3c(s/c(=C4\C(=O)N(CCC(C)C)c5ccccc54)c3=O)=NC21 (stereo unspecified),63.2% (inactive)
18,S=c1nc(-c2ccccc2)oc(=NC2CCCCC2)n1C1CCCCC1,3.69% (active)
19,NC[C@@H]1O[C@H](O[C@@H]2[C@@H](CO)OC(O[C@@H]3[C@@H](O)[C@H](N)C[C@H](N)[C@H]3OC3O[C@H](CN)[C@@H](O)[C@H](O)[C@H]3N)[C@@H]2O)[C@H](N)[C@@H](O)[C@@H]1O (stereo partly specified),111% (inactive)

row,Structure (SMILES),growth
1,Cc1cc(=O)oc2cc(OC(=O)N3CCN(C)CC3)ccc12,96.7% (inactive)
2,C=CCc1cc(C)ccc1NC(C(=O)NCC(=O)OC)c1ccccc1 (stereo unspecified),89.1% (inactive)
3,COc1ccc(OC)c(/C=C/C(=O)N/N=C/c2ccccc2)c1,63.5% (inactive)
4,COc1ccc(/C=N/Nc2cc(=O)[nH]c3ccc(Cl)cc23)cc1,59.1% (inactive)
5,CCOC(=O)c1[nH]c(C)c(C(=O)OCc2ccccc2C#N)c1C,80.3% (inactive)
6,COc1cc(Nc2nc(NCCN)nc3cc[nH]c(=O)c23)cc(OC)c1,113% (inactive)
7,COc1cc(/C=C/c2c(C(C)=O)c(C)nc3ccccc23)cc(OC)c1OC,32.5% (inactive)
8,Cc1nc2ccccc2c(/C=C/c2ccc(Cl)cc2)c1C(=O)/C=C/c1ccc(C(F)(F)F)cc1,-52.3% (active)
9,O=C(N/N=C/[C@H](O)[C@H](O)[C@H](O)CO)c1ccc(NC(=O)c2cccnc2)cc1,96.3% (inactive)
10,COc1cccc(-c2nc(-c3ccc(NC(=O)c4ccccc4)cc3)[nH]c2-c2ccnc(Br)c2)c1,17.6% (inactive)
11,CCCCn1c(=O)c(-c2cc(-c3ccc(Cl)cc3)nc(-c3ccc(Cl)cc3)c2)cc2cc(Cl)ccc21,98.4% (inactive)
12,O=S(=O)(NCCCNc1cc(-c2c(-c3cccc(O)c3)nc3sccn23)ccn1)c1cccc2ccccc12,30.4% (inactive)
13,COc1cccc2c(=O)c3c(sc12)c(N1CCNCC1)nc1ccccc13,68.3% (inactive)
14,COc1cc(-c2nc3sccn3c2-c2ccnc(NCCCNS(=O)(=O)c3ccc(F)cc3)n2)ccc1F,46.8% (inactive)
15,CCCCC[C@H](O)C/C=C1/C(=O)C=C[C@@H]1C/C=C\CCCC(=O)O,78.4% (inactive)
16,CCCCCCN1C(=O)/C(=c2\sc3n(c2=O)C2C(NN=3)N(CC)C(=O)N2CC)c2ccccc21 (stereo unspecified),15.2% (inactive)
17,COc1cccc2c(=O)c3c(sc12)c(NCCCN)nc1ccccc13,55.9% (inactive)
18,COc1ccc2c(c1)c(-c1nn3cc(-c4cccs4)nc3s1)cn2C,69.6% (inactive)
19,CCOC(=O)Nc1ccc(-c2nc(-c3cccc(OC)c3)c(-c3ccnc(Br)c3)[nH]2)cc1,11.2% (inactive)

# System: SK-MEL-5 melanoma
# Assay: as above
# Settings: 10 µM unless noted
row,Structure (SMILES),growth
1,CN1CCN(c2ccc(-c3ccc4ncc(C#N)c(Nc5ccc(F)c(Cl)c5)c4c3)cc2)CC1,58.1% (inactive)
2,CNc1ccc(Nc2cccc(C)c2)c2c1C(=O)c1ccccc1C2=O,91% (inactive)
3,O=C(Nc1ccc(Cl)cc1F)c1ccccc1O,-47.5% (active)
4,O=C1CCC(C(=O)NCCNCCNC(=O)C2CCC(=O)N2)N1 (stereo unspecified),91.3% (inactive)
5,CC/C=C\C[C@@H](O)C/C=C1/C(=O)C=C[C@H]1C/C=C\CCCC(=O)OC,-82.2% (active)
6,Cc1ccc(C(=O)NN2C(=O)CSC2c2cccc([N+](=O)[O-])c2)cn1 (stereo unspecified),104% (inactive)
7,CNCCCNc1nc2ccccc2c2c(=O)c3cc(OC)ccc3sc12,91.6% (inactive)
8,COc1ccc(-c2[nH]c3ccc(OC)cc3c2/C=C(\C#N)S(=O)(=O)c2ccccc2)cc1,-25.5% (active)
9,N[C@@H](Cc1ccccc1)[C@@H](O)C(=O)NCc1ccc(F)cc1,102% (inactive)
10,COc1cc(CCC[P+](c2ccccc2)(c2ccccc2)c2ccccc2)c(OC)c(OC)c1OC,76% (inactive)
11,O=C(Nc1ccc(OS(=O)(=O)c2ccc(F)cc2)cc1)c1ccc(Cl)cc1,90.8% (inactive)
12,CC(=O)OC[C@H]1OC(Sc2sc(C(=O)c3ccc(Br)cc3)c(N)c2-c2nc3ccccc3s2)[C@H](OC(C)=O)[C@@H](OC(C)=O)[C@H]1OC(C)=O (stereo partly specified),36.3% (inactive)
13,CCOc1c(B(O)O)cccc1-c1nc2ccc3[nH]ncc3c2c2c1CCCC2,86.7% (inactive)
14,Cc1ccc(-c2nc3c(c(-c4ccccc4)nn3-c3ccccc3)c(-c3ccc(O)cc3)c2C#N)cc1,77.6% (inactive)
15,C/C(=C\C(=O)c1ccc(Cl)cc1)c1ccc(Cl)cc1,94.1% (inactive)
16,CCC12CCC[N+]3([O-])CCC4(C(=Nc5ccccc54)C(O)(C(=O)OC)C1)C23 (stereo unspecified),116% (inactive)
17,CCN1C(=O)N(CC)C2Nn3c(s/c(=C4\C(=O)N(CCC(C)C)c5ccccc54)c3=O)=NC21 (stereo unspecified),89.5% (inactive)
18,S=c1nc(-c2ccccc2)oc(=NC2CCCCC2)n1C1CCCCC1,66.1% (inactive)
19,NC[C@@H]1O[C@H](O[C@@H]2[C@@H](CO)OC(O[C@@H]3[C@@H](O)[C@H](N)C[C@H](N)[C@H]3OC3O[C@H](CN)[C@@H](O)[C@H](O)[C@H]3N)[C@@H]2O)[C@H](N)[C@@H](O)[C@@H]1O (stereo partly specified),106% (inactive)

row,Structure (SMILES),growth
1,Cc1cc(=O)oc2cc(OC(=O)N3CCN(C)CC3)ccc12,102% (inactive)
2,C=CCc1cc(C)ccc1NC(C(=O)NCC(=O)OC)c1ccccc1 (stereo unspecified),102% (inactive)
3,COc1ccc(OC)c(/C=C/C(=O)N/N=C/c2ccccc2)c1,30.8% (inactive)
4,COc1ccc(/C=N/Nc2cc(=O)[nH]c3ccc(Cl)cc23)cc1,38.2% (inactive)
5,CCOC(=O)c1[nH]c(C)c(C(=O)OCc2ccccc2C#N)c1C,60.3% (inactive)
6,COc1cc(Nc2nc(NCCN)nc3cc[nH]c(=O)c23)cc(OC)c1,81.6% (inactive)
7,COc1cc(/C=C/c2c(C(C)=O)c(C)nc3ccccc23)cc(OC)c1OC,31.4% (inactive)
8,Cc1nc2ccccc2c(/C=C/c2ccc(Cl)cc2)c1C(=O)/C=C/c1ccc(C(F)(F)F)cc1,-94.6% (active)
9,O=C(N/N=C/[C@H](O)[C@H](O)[C@H](O)CO)c1ccc(NC(=O)c2cccnc2)cc1,104% (inactive)
10,COc1cccc(-c2nc(-c3ccc(NC(=O)c4ccccc4)cc3)[nH]c2-c2ccnc(Br)c2)c1,-79.6% (active)
11,CCCCn1c(=O)c(-c2cc(-c3ccc(Cl)cc3)nc(-c3ccc(Cl)cc3)c2)cc2cc(Cl)ccc21,107% (inactive)
12,O=S(=O)(NCCCNc1cc(-c2c(-c3cccc(O)c3)nc3sccn23)ccn1)c1cccc2ccccc12,37.3% (inactive)
13,COc1cccc2c(=O)c3c(sc12)c(N1CCNCC1)nc1ccccc13,95.3% (inactive)
14,COc1cc(-c2nc3sccn3c2-c2ccnc(NCCCNS(=O)(=O)c3ccc(F)cc3)n2)ccc1F,40.7% (inactive)
15,CCCCC[C@H](O)C/C=C1/C(=O)C=C[C@@H]1C/C=C\CCCC(=O)O,82.8% (inactive)
16,CCCCCCN1C(=O)/C(=c2\sc3n(c2=O)C2C(NN=3)N(CC)C(=O)N2CC)c2ccccc21 (stereo unspecified),26.8% (inactive)
17,COc1cccc2c(=O)c3c(sc12)c(NCCCN)nc1ccccc13,85.9% (inactive)
18,COc1ccc2c(c1)c(-c1nn3cc(-c4cccs4)nc3s1)cn2C,66.7% (inactive)
19,CCOC(=O)Nc1ccc(-c2nc(-c3cccc(OC)c3)c(-c3ccnc(Br)c3)[nH]2)cc1,25.7% (inactive)
